esBAF inh = blocks esBAF chromatin remodeling in mouse ES cells. Bmi1-luciferase knock-in reporter, 24 h; 100% = twice the neutral-well signal. reporter increase, % at 12.5 µM. 350,000 compounds, 2% hits. AID 602393; in the data active = activation above about 40%; inconclusive = no clear call, values can overlap the other calls;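 note: a rise in the Bmi1 reporter signal indicates esBAF inhibition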
MITF act = activators of MITF-driven TRPM1 promoter activity in SK-MEL-5 cells. 300,000 compounds, 0.75% hits. AID 588334. SK-MEL-5 TRPM1-promoter luciferase, 24 h; % of positive control, neutral wells = 0. activation, % at 12.5 µM;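 active = mean activation of at least 80% with every replicate also reaching 80%; inconclusive = mean reaches 80% but some replicate falls short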
rRNA inh HTS = inhibitors of bacterial rRNA selective over humanized ribosomes; GFP signal change (wild-type ribosome), % (no concentration beside the values); AID 720706; 350,000 compounds, 1.6% hits; E. coli WT GFP vs humanized-ribosome RFP mutants, fluorescence, 24 h; hits give low values; DMSO median 0, no signal -100;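 active = significant combined selectivity score with lowered wild-type GFP, culture density cut under 30%, mutant RFP and density less affected; inactive = any of these conditions unmet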
MLL AF4-AF9 inh = MLL-AF4/AF9 protein interaction inhibition | AlphaScreen, biotin-AF4 peptide binding to FLAG-AF9 | 350,000 compounds, 0.47% hits | inhibition, % at 10 µM | P42568;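 active = every replicate reaching a set inhibition limit, whatever the replicate mean, cut at about 25% in these data; inconclusive = mean inhibition reaches that limit but some replicates miss it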
Target sequence (P42568 whole entry, looked up): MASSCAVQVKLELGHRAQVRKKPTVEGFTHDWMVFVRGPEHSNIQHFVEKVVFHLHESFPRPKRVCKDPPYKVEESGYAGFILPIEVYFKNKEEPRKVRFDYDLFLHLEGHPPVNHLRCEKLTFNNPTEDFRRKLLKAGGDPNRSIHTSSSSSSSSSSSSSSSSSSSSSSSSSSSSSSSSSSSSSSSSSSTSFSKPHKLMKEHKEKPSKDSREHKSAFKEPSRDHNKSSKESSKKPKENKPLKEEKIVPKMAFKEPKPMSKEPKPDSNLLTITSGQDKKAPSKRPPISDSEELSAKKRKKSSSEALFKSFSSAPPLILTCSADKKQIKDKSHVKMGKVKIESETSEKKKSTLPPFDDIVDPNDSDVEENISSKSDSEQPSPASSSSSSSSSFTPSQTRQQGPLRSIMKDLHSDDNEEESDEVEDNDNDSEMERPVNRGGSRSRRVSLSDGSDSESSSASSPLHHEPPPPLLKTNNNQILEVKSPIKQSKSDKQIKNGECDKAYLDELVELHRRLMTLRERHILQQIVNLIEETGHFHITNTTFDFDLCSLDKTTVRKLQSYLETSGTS
Wnt act = Wnt/beta-catenin pathway activation. Wnt/beta-catenin reporter cell assay, activator, plate reader. activation, % at 9.35 µM. AID 743398. 300,000 compounds, 1.2% hits; in the data active = activation above about 30%, passing the limit was not always enough; inconclusive = no clear call, values can overlap the other calls
Each line names hits and unclear results; the compound was inactive in the other large screens. Only some compounds are listed: those with a hit (about 3.7% of all), similar ones and a draw of the others.

Cc1nn(-c2ccccc2)c(N)c1N=Nc1ccccc1	MLL AF4-AF9 inh 31 (no result: esBAF inh)
Cc1ccccc1C[n+]1cccc2ccccc21	MLL AF4-AF9 inh 50
O=C(Nc1ccccc1F)N[C@@H]1CC[C@H](CCNS(=O)(=O)c2ccccc2)O[C@@H]1CO	none (no result: MITF act, Wnt act)
CC1CCN(C(=O)CCNS(=O)(=O)c2ccc(Cl)cc2)CC1	none
CCNc1oc(COc2cccc(C)c2)nc1C#N	esBAF inh 45 (no result: rRNA inh HTS, MLL AF4-AF9 inh, Wnt act)
COc1cc2cc(C(=O)N3CCN(Cc4ccc5c(c4)OCO5)CC3)[nH]c2cc1OC	none
O=C(Nc1ccc(F)c(F)c1)c1cccnc1	none (no result: rRNA inh HTS, MLL AF4-AF9 inh, Wnt act)
CCn1c(=O)c(-c2cc(=O)[nH][nH]2)c(O)c2ccccc21	none
CC1(c2nc3ccccc3[nH]2)c2ccccc2C(=O)N1Cc1ccccc1 (stereo not drawn)	none (no result: esBAF inh, MITF act)
Cc1ccc(S(=O)(=O)NNC(=O)Nc2ccc([N+](=O)[O-])cc2)c(C)c1	rRNA inh HTS -23 (no result: esBAF inh)
COc1cccc(-c2cc(C(=O)Nc3ccccc3)c3ccccc3n2)c1	none (no result: esBAF inh, MITF act)
O=C(COc1ccccc1C(=O)c1cnn(-c2ccccc2)c1)Nc1ccccc1	esBAF inh 49.2, Wnt act inconclusive
Cc1cc2oc(C(=O)N3CCN(CCc4ccccn4)CC3)c(C)c2cc1C	rRNA inh HTS -28
COC(=O)Nc1nnc(-c2ccccc2Cl)s1	MITF act 88 (no result: rRNA inh HTS, MLL AF4-AF9 inh, Wnt act)
COc1ccc(/C=C/C(=O)c2ccccc2O)cc1	esBAF inh 87, MITF act 141 (no result: rRNA inh HTS, MLL AF4-AF9 inh, Wnt act)
CCC(C)NC(=O)c1cc2cc3ccc(OC)cc3nc2o1 (stereo not drawn)	esBAF inh 55, MITF act 89
O/N=C(/c1ccccc1)c1cc2cc(Br)cc(Br)c2o1	rRNA inh HTS -22.9
O=C(Nc1cccc(S(=O)(=O)N2CCCCC2)c1)c1ccc([N+](=O)[O-])o1	rRNA inh HTS -28
Cc1nn(-c2nc3ccccc3s2)c(N)c1-c1ccccc1	esBAF inh 95, MITF act inconclusive, Wnt act inconclusive
O=C(O)C/C(=C\c1cc(Cl)c2c(c1)OCO2)c1nc2ccccc2s1	none
Cc1ccc2nc(C)/c(=N\O)c(C)nc2c1	esBAF inh 55 (no result: rRNA inh HTS, MLL AF4-AF9 inh, Wnt act)
COC(=O)[C@]12CCCCC=C1N(Cc1ccccc1)C(=O)[C@H](CC(=O)N1CCCC1)C2	none (no result: esBAF inh, MITF act)
Cc1ccc2c(C)c(C(=O)N(C)C(C)c3ccon3)oc2c1C (stereo not drawn)	esBAF inh 51, MITF act 109, Wnt act inconclusive
O=C(COC(=O)c1cccc(F)c1)NC(=O)NC1CCCC1	none
CC(C)C(=O)Nc1nc(-c2ccc3c(c2)CCN3C(=O)C2CC2)cs1	none
CCOC(=O)C1C(=O)C=C(c2cccs2)CC1c1ccccc1 (stereo not drawn)	rRNA inh HTS -28 (no result: esBAF inh)
CCC(=O)Nc1cccc(NC(=S)NC(=O)c2ccccc2)c1	none (no result: esBAF inh, Wnt act)
Cc1ccc2nc(C3CCN(S(=O)(=O)c4ccc5ccccc5c4)CC3)[nH]c2c1	rRNA inh HTS -29 (no result: MLL AF4-AF9 inh)
COc1cc2ccc(=O)oc2c(O)c1OCC=C(C)C	rRNA inh HTS -20.8
COc1cc(C)ccc1S(=O)(=O)N1CCN(C23CC4CC(CC(C4)C2)C3)CC1	rRNA inh HTS -32
O=C(NCc1ccco1)c1csc(Nc2ccccc2Cl)n1	none (no result: rRNA inh HTS, MLL AF4-AF9 inh)
CS(=O)(=O)c1ccc2nc(NC(=O)CCC(=O)c3cccs3)sc2c1	none (no result: rRNA inh HTS, MLL AF4-AF9 inh, Wnt act)
CCc1cc2c(-c3ccccc3)cc(=O)oc2cc1OC(=O)c1cccs1	none (no result: esBAF inh)
CCNC(=O)C[C@H]1CC[C@@H]2[C@H](COC[C@H](O)CN2C(=O)C2CCOCC2)O1	none (no result: MITF act, Wnt act)
CNc1nc(-c2ccc3c(c2)CCN3C(=O)c2ccc(F)cc2)cs1	esBAF inh 52 (no result: rRNA inh HTS, MLL AF4-AF9 inh)
O=C(c1ccc2ccccc2c1)N1CCc2ccccc21	esBAF inh 64
CCN(CC)C(=S)SCc1csc(CC(=O)Nc2ccccc2C)n1	none
CC(=O)c1sc(NC(=O)c2ccc(C)c(C)c2)nc1C	none (no result: esBAF inh)
O=C(COc1ccccc1/C=C1/NC(=O)NC1=O)Nc1ccccc1	rRNA inh HTS -26
COc1ccc2cc3cc(C(=O)NCCC(C)C)oc3nc2c1	none
CCOC(=O)c1ccc(N2Cc3ccccc3C2=NC(=O)c2ccncc2)cc1	MITF act 102, MLL AF4-AF9 inh inconclusive, Wnt act 46 (no result: esBAF inh)
CO[C@@H]1CN(C)C(=O)c2ccc(NC(=O)c3cnccn3)cc2OC[C@H](C)N(CC2CC2)C[C@H]1C	none (no result: esBAF inh, MITF act, Wnt act)
O=C(CN1C(=O)/C(=C/c2ccco2)SC1=S)NC1CCS(=O)(=O)C1 (stereo not drawn)	none
Cc1c(C(=O)NCCSCc2ccc(F)cc2)cnn1-c1ccc(Cl)cc1	rRNA inh HTS -38 (no result: esBAF inh, MITF act)
CO[C@@H]1CN(C)C(=O)c2ccc(NC(=O)CC(F)(F)F)cc2OC[C@@H](C)N(C(=O)C2CCOCC2)C[C@@H]1C	none (no result: esBAF inh, MITF act, Wnt act)
Cc1cc2ncn(C(=O)N3CCCCC3)c2cc1C	none
CCOC(=O)NC(=O)COC(=O)CCCSc1nc2ccccc2s1	rRNA inh HTS -27 (no result: esBAF inh)
O=[N+]([O-])c1cccnc1NCCNc1ncc(C(F)(F)F)cc1Cl	esBAF inh 47.8, MITF act 101.3 (no result: rRNA inh HTS, MLL AF4-AF9 inh, Wnt act)
CCCn1c(=O)c2ccccc2n2c(SCCOc3ccc(OC)cc3)nnc12	rRNA inh HTS -18
CC(NCc1ccc(S(N)(=O)=O)cc1)C(=O)Nc1ccc([N+](=O)[O-])cc1Cl (stereo not drawn)	none (no result: esBAF inh)
CCc1cc2c(=O)c(-c3nc4ccccc4[nH]3)coc2cc1OC(=O)N1CCOCC1	esBAF inh 68 (no result: rRNA inh HTS, MLL AF4-AF9 inh)
COc1ccc(/C=N/n2c(N)nc3ccccc32)cc1OC	none (no result: rRNA inh HTS, MLL AF4-AF9 inh, Wnt act)
Cc1ccc(Cl)cc1-c1cc(C(=O)NCc2ccc(C(F)(F)F)cc2)[nH]n1	none (no result: MITF act)
O=C(NCCOc1ccccc1)c1ccccc1NC(=O)C1CCCO1 (stereo not drawn)	none
COCCCn1c(SCCc2ccccc2)nc2cc(OC)c(OC)cc2c1=N	rRNA inh HTS -41
O=C(O)CC(=O)Nc1ccccc1	none (no result: rRNA inh HTS, MLL AF4-AF9 inh, Wnt act)
COc1cc(C(=O)N/N=c2/sc3ccccc3n2C)cc(OC)c1OC	none (no result: esBAF inh)

From PubChem
